# Experimental data: PubChem BioAssay (Tox21)
# Results filed as inconclusive are left out. A call without a number means that no potency is given here. The source made the active and inactive calls. Unless noted, the call rests on the fitted dose curve; in most records, active means well fitted curve in the direction sought with a large enough effect in the repeat runs; inconclusive means weak or mixed curves; inactive means no such curve, though single readings can be large; an effect the other way counts as inactive or inconclusive.
# Key:
# [1] = molecular target: Estrogen receptor (Homo sapiens) (UniProt P03372); assay: qHTS assay to identify small molecule antagonists of the estrogen receptor alpha (ER-alpha) signaling pathway (AID 743069; active means well fitted curve in the direction sought with a large enough effect in the signal ratio in the repeat runs, not every such curve was filed as active; the % refers to the signal ratio)
# Sequence of Estrogen receptor (Homo sapiens) (P03372 whole entry, looked up): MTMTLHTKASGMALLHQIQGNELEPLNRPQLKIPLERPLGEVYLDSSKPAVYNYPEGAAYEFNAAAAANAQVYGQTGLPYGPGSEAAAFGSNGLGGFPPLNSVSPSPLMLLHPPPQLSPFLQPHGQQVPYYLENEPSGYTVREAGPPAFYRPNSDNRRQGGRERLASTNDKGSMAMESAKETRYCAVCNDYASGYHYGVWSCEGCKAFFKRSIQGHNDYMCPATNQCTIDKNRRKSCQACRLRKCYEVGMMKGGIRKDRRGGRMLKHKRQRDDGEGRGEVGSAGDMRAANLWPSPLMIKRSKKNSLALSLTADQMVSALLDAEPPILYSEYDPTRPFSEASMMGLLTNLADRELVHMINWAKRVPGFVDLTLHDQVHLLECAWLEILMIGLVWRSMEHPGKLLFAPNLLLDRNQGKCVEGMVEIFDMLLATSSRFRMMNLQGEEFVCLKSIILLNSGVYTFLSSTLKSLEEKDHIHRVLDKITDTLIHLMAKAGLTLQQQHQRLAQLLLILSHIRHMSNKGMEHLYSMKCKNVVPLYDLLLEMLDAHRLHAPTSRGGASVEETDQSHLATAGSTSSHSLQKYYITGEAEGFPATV
# Procedure, shortened: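 HEK293 ER-alpha-UAS-bla GripTite cells, held overnight in 2% charcoal-stripped FBS, 5,000 cells/well, preincubated 4 h, then compound plus 17beta-estradiol for 18 h at 37C. Beta-lactamase read by LiveBLAzer B/G FRET substrate, 2 h at room temperature.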
# [2] = qHTS assay to identify small molecule antagonists of the estrogen receptor alpha (ER-alpha) signaling pathway - cell viability counter screen (AID 743074; calls by dose curve;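 further: HEK293 cells carrying ER-alpha-UAS-bla reporter stimulated with 17beta-estradiol; nearly all actives have a fitted effect of over 45% in size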)
# [3] = molecular target: Estrogen receptor (Homo sapiens) (UniProt P03372); assay: qHTS assay to identify small molecule agonists of the estrogen receptor alpha (ER-alpha) signaling pathway (AID 743075; calls by dose curve)
# [4] = molecular target: Estrogen receptor (Homo sapiens) (UniProt P03372); assay: qHTS assay to identify small molecule agonists of the estrogen receptor alpha (ER-alpha) signaling pathway using the BG1 cell line (AID 743079); further: nearly all actives have a fitted effect of over 20% in size; further: potency means the concentration at half of the fitted maximal effect
# [5] = qHTS assay to identify small molecule antagonists of the estrogen receptor alpha (ER-alpha) signaling pathway using the BG1 cell line (AID 743080; calls by dose curve;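 further: BG1 cells stimulated with 17beta-estradiol alongside compound; series mostly up to about 70 µM; nearly all actives have a fitted effect of over 25% in size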)
# Procedure, shortened: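 Luciferase inhibition measured with ONE-Glo after 30 min at RT in BG1Luc4E2 cells given test compounds and 17beta-estradiol for 21.5 h at 37 C; CellTiter-Fluor viability read in the same wells beforehand.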
# [6] = qHTS assay to identify small molecule antagonists of the estrogen receptor alpha (ER-alpha) signaling pathway using the BG1 cell line - cell viability counter screen (AID 743081);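 further: compound given together with 17beta-estradiol as the ER stimulus; series mostly up to about 70 µM; nearly all actives have a fitted effect of over 45% in size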
# [7] = molecular target: Aromatase (Homo sapiens) (UniProt P11511); assay: qHTS assay to identify aromatase inhibitors (AID 743083); further: series mostly up to about 70 µM; nearly all actives have a fitted effect of over 55% in size
# Sequence of Aromatase (Homo sapiens) (P11511 whole entry, looked up): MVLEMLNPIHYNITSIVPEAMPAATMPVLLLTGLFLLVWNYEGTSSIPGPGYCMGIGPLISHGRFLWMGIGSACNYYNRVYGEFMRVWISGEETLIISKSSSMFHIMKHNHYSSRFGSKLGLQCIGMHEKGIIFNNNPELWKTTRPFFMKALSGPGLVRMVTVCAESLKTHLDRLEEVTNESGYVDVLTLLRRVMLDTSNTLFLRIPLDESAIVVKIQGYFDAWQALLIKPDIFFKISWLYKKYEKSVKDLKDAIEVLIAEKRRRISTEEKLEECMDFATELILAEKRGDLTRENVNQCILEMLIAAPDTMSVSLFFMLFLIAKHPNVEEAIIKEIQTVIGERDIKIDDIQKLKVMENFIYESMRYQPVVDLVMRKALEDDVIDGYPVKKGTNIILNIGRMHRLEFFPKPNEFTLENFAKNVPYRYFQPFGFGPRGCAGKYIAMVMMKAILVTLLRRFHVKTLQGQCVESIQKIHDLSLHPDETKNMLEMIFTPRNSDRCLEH
# [8] = qHTS assay to identify aromatase inhibitors - cell viability counter screen (AID 743084);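 further: cells stimulated with testosterone during compound exposure; nearly all actives have a fitted effect of over 55% in size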
# [9] = molecular target: Aryl hydrocarbon receptor (Homo sapiens) (UniProt P35869); assay: qHTS assay to identify small molecule that activate the aryl hydrocarbon receptor (AhR) signaling pathway (AID 743085); further: nearly all actives have a fitted effect of over 15% in size; further: potency means the concentration at half of the fitted maximal effect;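 on activation: HG2L7.5c1 human HepG2 liver cells with stably integrated DRE-driven firefly reporter; series mostly up to about 70 µM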
# Sequence of Aryl hydrocarbon receptor (Homo sapiens) (P35869 whole entry, looked up): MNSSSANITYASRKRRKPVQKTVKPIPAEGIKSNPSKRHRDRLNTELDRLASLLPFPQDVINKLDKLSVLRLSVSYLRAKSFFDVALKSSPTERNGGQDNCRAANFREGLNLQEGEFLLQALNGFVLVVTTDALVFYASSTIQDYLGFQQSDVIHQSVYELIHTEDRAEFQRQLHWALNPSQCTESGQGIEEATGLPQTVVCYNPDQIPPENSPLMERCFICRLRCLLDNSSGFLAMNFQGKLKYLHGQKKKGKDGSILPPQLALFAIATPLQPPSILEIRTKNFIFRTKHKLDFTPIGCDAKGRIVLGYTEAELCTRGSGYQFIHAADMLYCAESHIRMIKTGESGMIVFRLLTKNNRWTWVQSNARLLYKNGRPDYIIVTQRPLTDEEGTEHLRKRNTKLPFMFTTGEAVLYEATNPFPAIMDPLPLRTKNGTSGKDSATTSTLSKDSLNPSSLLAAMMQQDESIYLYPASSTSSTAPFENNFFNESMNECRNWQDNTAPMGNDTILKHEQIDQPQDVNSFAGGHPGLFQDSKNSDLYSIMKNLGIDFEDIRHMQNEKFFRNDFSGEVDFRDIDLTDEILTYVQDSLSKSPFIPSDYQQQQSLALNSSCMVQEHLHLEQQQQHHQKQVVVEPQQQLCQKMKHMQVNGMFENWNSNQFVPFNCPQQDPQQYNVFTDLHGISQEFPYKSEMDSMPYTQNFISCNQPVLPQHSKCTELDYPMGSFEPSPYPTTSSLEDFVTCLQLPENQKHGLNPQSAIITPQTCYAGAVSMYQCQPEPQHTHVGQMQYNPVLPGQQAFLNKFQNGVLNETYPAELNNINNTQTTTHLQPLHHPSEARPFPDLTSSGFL
# Procedure, shortened: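 Reporter assay in engineered HepG2 line HG2L7.5c1, whose plasmid carries twenty dioxin responsive elements upstream of firefly luciferase. Treatment lasted 24 h at 37C; ONE-Glo luminescence gauged induction.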
# [10] = qHTS assay to identify small molecule that activate the aryl hydrocarbon receptor (AhR) signaling pathway - cell viability counter screen (AID 743086);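 further: HepG2 liver cells carrying the AhR DRE luciferase reporter; series mostly up to about 70 µM; nearly all actives have a fitted effect of over 45% in size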
# Procedure, shortened: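 HepG2-AhR-luc (HG2L7.5c1) cells, 4000/well, treated 24 h at 37 C with compound; viability measured as CellTiter-Fluor fluorescence after 30 min in the same wells as the luciferase read.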
# [11] = molecular target: Peroxisome proliferator-activated receptor gamma (Homo sapiens) (UniProt P37231); assay: qHTS assay to identify small molecule antagonists of the peroxisome proliferator-activated receptor gamma (PPARg) signaling pathway (AID 743191; calls by dose curve; further: series mostly up to about 63 µM; nearly all actives have a fitted effect of over 30% in size)
# Sequence of Peroxisome proliferator-activated receptor gamma (Homo sapiens) (P37231 whole entry, looked up): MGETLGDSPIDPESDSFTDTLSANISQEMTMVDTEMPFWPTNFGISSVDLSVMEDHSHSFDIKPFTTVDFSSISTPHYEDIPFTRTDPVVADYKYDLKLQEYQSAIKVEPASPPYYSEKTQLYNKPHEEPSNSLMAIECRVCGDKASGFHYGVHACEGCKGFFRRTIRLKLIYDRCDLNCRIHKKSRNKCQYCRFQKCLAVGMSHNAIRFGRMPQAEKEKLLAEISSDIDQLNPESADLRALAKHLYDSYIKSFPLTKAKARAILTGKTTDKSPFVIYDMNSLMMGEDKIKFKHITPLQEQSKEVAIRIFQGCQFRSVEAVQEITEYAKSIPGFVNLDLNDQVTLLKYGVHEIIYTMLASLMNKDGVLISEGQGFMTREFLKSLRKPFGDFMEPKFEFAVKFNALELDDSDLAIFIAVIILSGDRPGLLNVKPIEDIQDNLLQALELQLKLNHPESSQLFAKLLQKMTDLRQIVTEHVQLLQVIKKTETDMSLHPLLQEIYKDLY
# Procedure, shortened: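 GeneBLAzer PPARg UAS-bla HEK293H cells, 5 h post-plating, exposed to compounds 17 h at 37C. LiveBLAzer B/G FRET substrate added for 1 h at room temperature; beta-lactamase reporter read by fluorescence intensity.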
# [12] = qHTS assay for small molecule agonists of the antioxidant response element (ARE) signaling pathway (AID 743202; active means well fitted activation curve with a large enough effect in the signal ratio in the repeat runs, not every such curve was filed as active; the % refers to the signal ratio; further: potency means the concentration at half of the fitted maximal effect)
# Procedure, shortened: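 ARE-bla HepG2 cells (beta-lactamase reporter under the antioxidant response element), plated 5 hours, then exposed to compounds 16 hours at 37 C. LiveBLAzer B/G FRET substrate added for 2 hours at room temperature; fluorescence intensity read.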
# [13] = qHTS assay for small molecule agonists of the antioxidant response element (ARE) signaling pathway - cell viability counter screen (AID 743203; calls by dose curve; further: nearly all actives have a fitted effect of over 55% in size)
# Procedure, shortened: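 Cells (ARE-bla HepG2, 2,000/well) receive DMSO-dissolved compounds after a 5 hrs rest. Plates incubate 16 hrs at 37C/5% CO2. CellTiter-Glo luminescence is then recorded after 30 min at room temperature.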
# [14] = qHTS assay for small molecule activators of the heat shock response signaling pathway - cell viability counter screen (AID 743209); further: nearly all actives have a fitted effect of over 50% in size
# Procedure, shortened: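 Quantitative HTS format, Tox21 10K library. HeLa cells carrying an HSE-driven beta-lactamase reporter were treated 5 h at 37 C, then assessed for viability by CellTiter-Glo luminescence.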
# [15] = qHTS assay for small molecule activators of the heat shock response signaling pathway (AID 743210; active means well fitted activation curve with a large enough effect in the signal ratio in the repeat runs, with a control signal flat, not every such curve was filed as active; the % refers to the signal ratio; further: series mostly up to about 63 µM)
# Procedure, shortened: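 HSE-bla HeLa cells (beta-lactamase reporter under heat shock response elements), plated overnight, then exposed to compounds 5 h at 37 C; LiveBLAzer B/G FRET substrate added, 2.5 h at room temperature, fluorescence intensity read.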
# [16] = qHTS assay to identify small molecule agonists of the peroxisome proliferator-activated receptor delta (PPARd) signaling pathway - cell viability counter screen (AID 743211); further: nearly all actives have a fitted effect of over 55% in size
# Procedure, shortened: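 Multiplexed format: after the 2 h room-temperature LiveBLAzer B/G FRET step, CellTiter-Glo was added to the same wells. Luminescence after 30 min gave cell viability; compound exposure was 17 h at 37C.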
# [17] = molecular target: Peroxisome proliferator-activated receptor gamma (Homo sapiens) (UniProt P37231); assay: qHTS assay to identify small molecule agonists of the peroxisome proliferator-activated receptor gamma (PPARg) signaling pathway (AID 743094; active means well fitted activation curve with a large enough effect in the signal ratio in the repeat runs, not every such curve was filed as active; the % refers to the signal ratio)
# Procedure, shortened: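 Stably transfected HEK293H cells (GeneBLAzer PPARg UAS-bla) were incubated with test substances for 17 h at 37C after a 5 h pre-incubation; beta-lactamase activity was then detected by FRET substrate fluorescence.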
# [18] = qHTS assay to identify small molecule antagonists of the peroxisome proliferator-activated receptor gamma (PPARg) signaling pathway - cell viability counter screen (AID 743194); further: nearly all actives have a fitted effect of over 55% in size
# Procedure, shortened: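 Cytotoxicity counter screen in PPARg-bla HEK293H cells, same wells as reporter assay. Compounds plus 50 nM rosiglitazone (final) for 17 h at 37 C, then viability read by CellTiter-Glo luminescence.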
# [19] = test system: thyroid hormone receptor (rat, GH3 cells); assay: qHTS assay to identify small molecule agonists of the thyroid receptor (TR) signaling pathway (AID 743066; calls by dose curve)
SMILES,outcome [1],Potency [2],Potency [3],Potency [4],Potency [5],outcome [6],Potency [7],outcome [8],Potency [9],outcome [10],outcome [11],Potency [12],outcome [13],Potency [14],outcome [15],outcome [16],outcome [17],outcome [18],Potency [19]
CC(=O)SC[C@@H](C)C(=O)N1CCC[C@H]1C(=O)N[C@@H](Cc1ccccc1)C(=O)O,inactive,inactive,inactive,inactive,inactive,inactive,inactive,inactive,inactive,inactive,inactive,inactive,inactive,inactive,inactive,inactive,–,–,–
CCCCNCC,inactive,inactive,inactive,inactive,inactive,inactive,inactive,inactive,inactive,inactive,inactive,inactive,inactive,inactive,–,inactive,inactive,inactive,–
CCCC(=O)OC,inactive,inactive,inactive,inactive,inactive,inactive,inactive,inactive,–,inactive,inactive,inactive,–,inactive,–,inactive,inactive,–,inactive
CC(=O)SCC(CC(=O)c1ccc(C)cc1)C(=O)O (stereo not given),inactive,inactive,inactive,inactive,–,inactive,inactive,inactive,inactive,inactive,inactive,inactive,inactive,inactive,inactive,inactive,inactive,inactive,inactive
COC(=O)/C=C(\C)CCC=C(C)C,inactive,inactive,inactive,inactive,inactive,inactive,inactive,–,inactive,inactive,inactive,–,–,–,inactive,inactive,inactive,inactive,inactive
Cc1nc2ccc(Cl)cc2[nH]1,inactive,inactive,inactive,inactive,–,inactive,inactive,inactive,30.6 µM (active),inactive,inactive,inactive,–,inactive,inactive,inactive,inactive,inactive,inactive
CSC(=O)c1cccc2nnsc12,–,inactive,inactive,inactive,inactive,inactive,inactive,inactive,inactive,inactive,inactive,inactive,inactive,inactive,inactive,inactive,inactive,inactive,inactive
C=CC(=O)CC,–,inactive,–,–,–,inactive,inactive,inactive,inactive,inactive,inactive,inactive,inactive,inactive,–,inactive,inactive,inactive,inactive
CC12CCCC=C1C(=O)OC2=O (stereo not given),–,inactive,–,–,–,inactive,inactive,inactive,inactive,inactive,inactive,inactive,inactive,inactive,inactive,inactive,inactive,inactive,inactive
CCCCCCCCOCCC#N,–,inactive,–,–,–,inactive,–,inactive,inactive,inactive,inactive,–,inactive,inactive,–,inactive,inactive,inactive,inactive
CCCCCCCCCCCCCCCC/C=C/C1CC(=O)OC1=O (stereo not given),–,inactive,–,–,–,inactive,inactive,inactive,inactive,–,–,inactive,–,–,inactive,inactive,–,inactive,inactive
CC(C)(O)CCCC1=CCC(C=O)CC1 (stereo not given),inactive,inactive,inactive,58.1 µM (active),inactive,inactive,inactive,inactive,inactive,inactive,–,–,inactive,inactive,inactive,inactive,inactive,–,inactive
CN1C(CCl)Nc2cc(Cl)c(S(N)(=O)=O)cc2S1(=O)=O (stereo not given),inactive,inactive,inactive,inactive,inactive,inactive,inactive,inactive,inactive,inactive,inactive,26.6 µM (active),inactive,inactive,inactive,inactive,inactive,inactive,–
CCCCCCCC(=O)N(C)C,inactive,inactive,inactive,inactive,–,inactive,inactive,inactive,–,inactive,inactive,inactive,inactive,–,inactive,inactive,inactive,inactive,inactive
CC(C)(C)c1ccc(C(=O)CCCCl)cc1,–,–,–,–,–,–,–,–,–,–,–,inactive,inactive,inactive,inactive,–,–,inactive,–
N=C(N)N,–,inactive,–,–,–,inactive,inactive,inactive,inactive,inactive,–,inactive,inactive,inactive,inactive,inactive,–,inactive,–
CO/N=C(\C(=O)O)c1csc(NC(=O)CCl)n1,–,–,–,–,–,–,–,–,–,–,–,13.3 µM (active),inactive,inactive,inactive,–,–,inactive,–
Cc1cc(=O)oc2cc(O[C@@H]3SC[C@@H](O)[C@H](O)[C@H]3O)ccc12,–,–,–,–,–,–,–,–,–,–,inactive,inactive,inactive,inactive,inactive,inactive,–,inactive,–
CCCCc1ccc(Cl)cc1,inactive,inactive,inactive,inactive,inactive,inactive,inactive,inactive,–,inactive,inactive,–,–,inactive,inactive,–,–,inactive,–
CCOC(=O)CN1CCCC1=O,–,–,–,–,–,–,–,–,–,–,–,inactive,inactive,inactive,inactive,inactive,–,inactive,–
